Test [1] in a line: compounds altering circadian rhythm period length – cell-based, LOPAC library, luminescence reporter (AID 2774).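 Further: values are relative to mean of DMSO wells on each plate.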 The settings on record: circadian reporter cells, at 7 µM, actives lie on both sides.
Test [2] concerns Hepatitis C virus NS3 helicase. Kind of test: blockers of NS3h binding to ssDNA – biochemical, fluorescence polarization, LOPAC1280 library, primary screen (AID 687035; in the data active means inhibition above about 37%). Particulars: Purified HCV NS3 helicase, Cy5-dT15 ssDNA binding fluorescence polarization; stronger effect = higher value; concentration not given here.
Test [3] is described as follows: compounds altering Cy5-DNA-NS3h complex signal – biochemical, LOPAC1280, artefact control for HCV NS3 helicase inhibitor project (AID 687037). Particulars: Cy5-DNA-NS3h complex fluorescence interference counterscreen.
Test [4] concerns Aerobactin synthetase IucA (Klebsiella pneumoniae, hypervirulent). Kind of test: biochemical IucA inhibition screen of LOPAC library by absorbance (AID 1346212).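 Further: 100% = no compound wells and 0% = no enzyme wells.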 Particulars: IucA enzyme assay, absorbance (OD) readout; stronger effect = lower value;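 tested at 8 µM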.
A short description of test [5]: viability loss with induced miR-34 in A549 – imaging, A549 dox-inducible miR-34, nuclei and caspase counts, primary screen (AID 1347080;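 active means compounds whose cell count with miR-34 switched on is under 0.7 times the count with it off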). Particulars: A549 miR-34 inducible, Hoechst nuclei count, 48 h.
A short description of test [6]: blockers of cellular phospholipid synthesis – cell-based, LOPAC library, screen 4, primary screen (AID 1347384). Particulars: animal cells, phospholipid biosynthesis inhibition screen; at 10 µM.
Test [7] can be described thus: galactose survival enhancers in mitochondrial complex I cybrids – cell-based, galactose medium, ATP luminescence, primary screen (AID 1645843;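 active means z-score of at least 1.8 in each of two replicates, scored against plate mean and spread of sample wells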;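 further: positive z means more ATP and so rescue of galactose-driven cybrid death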). The settings on record: complex I mutant cybrid cells, 72 h, stronger effect = higher value.
Test [8] is described as follows: compounds altering viability of human ES cells (AID 493140).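 Further: cells exposed to compounds for four days before counting.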 The settings on record: human embryonic stem cell survival screen; stronger effect = higher value.
A short description of test [9]: chitosan synthesis blockers in C. neoformans – flow cytometry, Cibacron Brilliant Red staining (AID 1347148).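 Further: compound exposure lasted three days at 37 degrees C.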 Particulars: Cryptococcus neoformans chitosan, stronger effect = lower value; at 10 µM unless noted.
[10] abbreviates: measured here: relative caspase fold change +Dox/-Dox.
The mark [11] stands for this setting: measured here: total cells with miR-34 induction, stronger effect = lower value.
Where [12] appears, read: measured here: total cells without miR-34 induction.

Where “and” joins values, the source holds several entries; their conditions need not be identical. Equal entries are not always repeated. Calls of active or inactive are those of the source. Unless noted, how the calls were made is not given here.

In the case of `NC(=O)c1ccc(OCC(O)CN2CC=C(c3ccc(F)cc3)CC2)cc1` (centres undefined), the period change in test [1] is 0.145 h (inactive). In [2], the inhibition was -1% (inactive). Further, the fluorescence ratio (interference) in [3] was 0.9 (inactive). Moreover, in [4], the remaining activity was 103% (inactive). Further, the fold change in test [5] (stronger effect = lower value) is 1.01 (inactive); in test [5] (setting [10]) it was 1.9. Also, the cell count in test [5] (setting [11]) is 9620; in test [5] (setting [12]), 9570. Also, the call in [6] was inactive. In addition, the z-score in [7] is -0.85 (inactive).

`O=[N+]([O-])c1ccc2nc(N3CCNCC3)ccc2c1`: in test [1], the period change is -0.09 h (inactive). The inhibition in test [2] is -1% (inactive). Also, the fluorescence ratio (interference) in test [3] is 1 (inactive). In [4], the remaining activity was 117% (inactive). Besides, the values for the fold change in test [5] (stronger effect = lower value) and in test [5] (setting [10]) were 1.07 (inactive) and 1.56, respectively. Besides, the cell count came to 8660 in test [5] (setting [11]) and 8090 in test [5] (setting [12]). In addition, the call in test [6] was inactive. In addition, in [7], the z-score was -1.12 (inactive).

As to `N#CC(C#N)=Cc1ccc([N+](=O)[O-])c(O)c1`, the period change in [1] is -0.02 h (inactive). In addition, the survival in test [8] is 124 (inactive). Also, the remaining activity in test [4] is 80.4% (inactive). Besides, the fold change in test [5] (stronger effect = lower value) was 0.901 (inactive) and 1.08 (inactive); in [5] (setting [10]), 1.46 and 1.27. In addition, the cell count in test [5] (setting [11]) was 4360 and 6240; in test [5] (setting [12]), 4840 and 5770. Moreover, in [9], the fold fluorescence was 5.5 [at 232.4 µM] (inactive).

For `CCCN(CCC)CCc1ccc(O)c(O)c1`, the period change in test [1] is -0.225 h (inactive). Moreover, the inhibition in test [2] is 0% (inactive). The fluorescence ratio (interference) in test [3] was 1 (inactive). Also, the remaining activity in test [4] was 95.7% (inactive). In addition, the values for the fold change in test [5] (stronger effect = lower value) and in [5] (setting [10]) were 0.99 (inactive) and 0.931, respectively. Besides, the results for the cell count in test [5] (setting [11]) and in [5] (setting [12]) were 10100 and 10200, respectively. For the same molecule, the call in test [6] was inactive. Further, the z-score in test [7] was 0.465 (inactive).

For `CCCn1c(C)c(C(=O)c2cccc3ccccc23)c2ccccc21`, the remaining activity in test [4] is 107% (inactive). Besides, the figures for the fold change in test [5] (stronger effect = lower value) and in test [5] (setting [10]) were 0.889 (inactive) and 1.38, respectively. The values for the cell count in [5] (setting [11]) and in [5] (setting [12]) were 5580 and 6280, respectively.

Consider `Nc1ccc(CCN2CCN(c3cccc(C(F)(F)F)c3)CC2)cc1`, for which the period change in test [1] is 0.14 h (inactive). Besides, the inhibition in test [2] was -3% (inactive). In addition, the fluorescence ratio (interference) in test [3] was 0.9 (inactive). For the same molecule, in [4], the remaining activity is 102% (inactive). Moreover, the fold change in test [5] (stronger effect = lower value) was 0.992 (inactive); in [5] (setting [10]), 0.858. The cell count was determined as 8520 in test [5] (setting [11]) and 8580 in test [5] (setting [12]). In addition, the result in test [6] was inactive. Also, the z-score in test [7] was -0.665 (inactive).

For the molecule `CC(=O)[C@H]1CCC2C3CC[C@H]4C[C@H](O)CC[C@]4(C)C3CC[C@@]21C` (some centres undefined), the period change in test [1] was -0.055 h (inactive). The inhibition in test [2] was 0% (inactive). Besides, in test [3], the fluorescence ratio (interference) is 1 (inactive). Besides, the remaining activity in test [4] was 95.7% (inactive). The fold change in [5] (stronger effect = lower value) was 1.03 (inactive); in test [5] (setting [10]), 0.981. The cell count came to 10100 in [5] (setting [11]) and 9760 in test [5] (setting [12]). Also, the result in test [6] was inactive. For the same molecule, the z-score in test [7] was -0.6 (inactive).

For the molecule `COc1cccc(C(=O)NCCN2CCN(c3ccc(Cl)cc3)CC2)c1`, in [4], the remaining activity is 124% (inactive).

On to `CCCN1CCc2cccc3c2[C@H]1Cc1ccc(O)c(O)c1-3`, for which the period change in test [1] was 0.32 h (inactive). The inhibition in test [2] was -3% (inactive). Further, the fluorescence ratio (interference) in [3] was 1 (inactive). Moreover, the remaining activity in test [4] was 109% (inactive). Moreover, the fold change was 1.06 (inactive) in [5] (stronger effect = lower value) and 0.965 in [5] (setting [10]). In addition, the values for the cell count in test [5] (setting [11]) and in test [5] (setting [12]) were 7250 and 6850, respectively. Besides, the molecule was classed as inactive in [6]. Also, in [7], the z-score is -1.03 (inactive).

Source of the values: PubChem BioAssay.
